KB-V1 MDR tox – kills drug-selected multidrug resistant KB-V1 cells | hit rate 3.4% among 400,000 | Potency, µM (titrated, usually from 46.1 µM), actives largely listed as cytotoxic | AID 1347076 | KB-V1 MDR cells viability, CellTiter-Glo, 72 h; note: % is set by controls: 0 for no effect and ±100 for the full control effect; nearly all actives have a fitted effect of over 60% in size
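Cells of the MDR subline KB-V1 are plated, dosed with compound at multiple concentrations, and incubated 72 h at 37 degrees C; CellTiter-Glo is then added and luminescence read after 10 min.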
MCF10A rereplic – induces DNA re-replication in MCF 10a normal breast cells; MCF 10A DNA re-replication, Hoechst nuclear intensity, 48 h; Potency, µM (doses to about 46.1 µM), for the others: at the top dose activity, positive = re-replication, actives largely listed as activators; hit rate 2.9% among 350,000; AID 624296; note: % of control where 0% means no effect; nearly all actives have a fitted effect of over 50% in size
HT1080-NT tox – kills 2HG-producing HT-1080-NT fibrosarcoma cells. HT-1080-NT fibrosarcoma viability, CellTiter-Glo ATP luminescence, 48 h. AID 686970. hit rate 1.6% among 360,000. Potency, µM (series often up to 46.1 µM), inactives show at the top dose activity, negative = less viability, usual class: cytotoxic;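 note: NT is the 2HG producing partner of a matched IDH1 knockdown line; 0% = DMSO-treated cells and -100% = media-only wells without cells; nearly all actives have a fitted effect of over 55% in size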
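Fibrosarcoma NT cells, 750 per well in 5% FBS RPMI, were exposed to compound for 48 hours. Viability: CellTiter-Glo luminescence.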
SW480 rereplic – DNA re-replication induction in SW480 cells. SW480 DNA re-replication, Hoechst DNA content imaging, 48 h. Potency, µM (series often up to 46.1 µM), for the others: top-dose re-replication activation, actives largely listed as activators. hit rate 1.8% among 340,000; note: % of control where 0% means no effect; nearly all actives have a fitted effect of over 55% in size
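DNA re-replication was detected as more nuclei of elevated Hoechst intensity after 48 hr exposure to compound (23 nL pinned per well of 250 cells).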
HT1080 IDH1KD tx – HT-1080 IDH1 knockdown cell toxicity (counter line). Potency, µM (titrated, usually from 46.1 µM), without a hit: top-dose activity, negative = toxicity, hits mostly cytotoxic. hit rate 2% among 360,000. AID 686971. HT-1080 IDH1 knockdown viability, ATP luminescence, 48 h;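 note: 0% = DMSO wells and -100% = cell-free medium wells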
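Using the IDH1-knockdown HT-1080 line run in the same batch and compound series as the NT line, viability after 48 h at 37 °C was determined by CellTiter-Glo luminescence and expressed as % activity.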
KB-3-1 cytotox – KB-3-1 parental cell cytotoxicity. KB-3-1 viability, CellTiter-Glo ATP luminescence, 72 h. Potency, µM (titrated, usually from 46.1 µM), hits mostly cytotoxic. AID 1347075. hit rate 1.4% among 400,000; note: % is set by controls: 0 for no effect and ±100 for the full control effect; nearly all actives have a fitted effect of over 60% in size
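Using CellTiter-Glo luminescence, growth of non-resistant KB-3-1 adenocarcinoma cells is assessed 72 h after pin-tool compound addition at 37 °C. Normalized responses across the concentration series yield fitted curves.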
* hit, by the source's call; i = inactive; ? = inconclusive; nt = not tested or not shown; [ ] = remark or other dose. Most compounds without a hit are left out; they make up all but 8% or so of the library. Calls come from the whole dose curve; as a rule, active = well fitted curve in the direction sought with a large enough effect; inconclusive = small, poorly fitted or top-dose-only effect, or another doubt; inactive = no such curve, though single readings can be large; an effect the other way counts as inactive or inconclusive. Potency is the fitted concentration of half-maximal effect.

SMILES	KB-V1 MDR tox	MCF10A rereplic	HT1080-NT tox	SW480 rereplic	HT1080 IDH1KD tx	KB-3-1 cytotox
Cc1ccc(OCc2ccc(C(=O)N3CCOCC3)cc2)cc1C	18µM*	-5%	?	-6%	-3%	i
COCCCNCCOCCOc1ccc(C)cc1Br	i	0%	-5%	-4%	-13%	i
CCOc1cc(/C=C/C(=O)c2ccc3c(c2)OCCO3)ccc1OCC(=O)N(C)C	16µM*	?	?	?	18µM*	?
O=C(CN1CCCN(Cc2ccc(F)cc2Cl)C1=O)NC1CCCC1	i	1%	0%	-3%	1%	i
Cc1ccc(S(=O)(=O)NC(=O)NCc2ccco2)cc1	i	-7%	-4%	-2%	-4%	?
O=C(O)Cc1sc(Nc2ccc(F)cc2)nc1-c1cccs1	i	21µM*	4%	16%	-2%	i
CCOC(=O)c1cccc(NC(=O)NCc2cccn2Cc2ccccc2)c1	i	nt	nt	nt	nt	i
Cc1[nH]c2ccccc2c1/C=N/NC(=O)c1cccs1	?	20%	-10%	-35%	-6%	i
COc1ccc2c(c1)c(=O)oc1cc(OCC(=O)NC3CCCCC3)ccc12	i	10µM*	14%	-1%	8%	i
Cc1ccc(OCC(O)CNCc2ccccc2)cc1C (stereo not given)	i	15%	-3%	19%	-12%	i
CCOC(=O)N1CCN(/C=C(\C#N)c2nc3ccccc3s2)CC1	23µM*	?	-19%	1%	-3%	i
COc1ccc(C2C(C(C)=O)=C(O)C(=O)N2c2nccs2)c(OC)c1 (stereo not given)	i	3%	10%	21µM*	-2%	i
CCN(CC)c1ccc(C(=O)NCc2ccc3c(c2)CCN3C(=O)c2ccccc2)cc1	i	nt	nt	nt	nt	i
COc1cc(CN(C(=O)c2ccccc2)c2ccccn2)cc(OC)c1OC	i	nt	nt	nt	nt	i
Cn1c(=O)c2c(nc(N3CCCCCC3)n2Cc2cccc3ccccc23)n(C)c1=O	?	?	-5%	-7%	-29%	18µM*
COCCn1c(C)cc(C(=O)CSc2cc(C)c3ccccc3n2)c1C	2.3µM*	27%	-12%	14%	-29%	i
C=CCn1c(SCC(=O)Nc2sccc2C(N)=O)nc2ccccc2c1=O	18µM*	7%	?	?	?	?
COc1cccc(C(=O)NCCS(=O)(=O)N(C)Cc2ccccc2)c1	18µM*	3%	6%	1%	14%	i
N/C(=N\NC(=O)c1ccc(F)cc1)c1cc2ccccc2oc1=O	i	-3%	-17%	1%	-8%	i
CCc1noc2nc(C)n(CC(=O)O)c(=O)c12	i	nt	nt	nt	nt	i
CC1=CC(C)(C)NC(=S)N1c1ccc(C)c(C)c1	i	3%	2%	-21%	-4%	?
